# Experiments:
# Assay in all cases: PBM binding z-score (relative to random genomic background probes); higher = stronger binding; sequences stand for … in GC…GCGATTGACAGCGTAGAATGAAGG
# [1] = tested on: FXR:RXRa (NR concentration 270 nM, RXRa partner concentration 90 nM)
# Procedure, shortened: (§1)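 Ligand-free nuclear receptor dimers were applied to custom Agilent 4×180K protein-binding microarrays whose double-stranded probes carried direct-repeat seeds, single-nucleotide variants, half-site ablations and random human genomic background sequences in 34-nt variable regions. Incubation lasted 1 h. Binding z-scores were computed against the random background probes from regression-normalized fluorescence.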
# [2] = tested on: LXRa:RXRa (NR concentration 270 nM, RXRa partner concentration 90 nM)
# Procedure, shortened: as §1
# [3] = tested on: LXRa homodimer (NR concentration 270 nM)
# Procedure, shortened: as §1
# [4] = tested on: LXRb:RXRa (NR concentration 270 nM, RXRa partner concentration 90 nM)
# Procedure, shortened: as §1
# [5] = tested on: LXRb homodimer (NR concentration 270 nM)
# Procedure, shortened: as §1
# [6] = tested on: PPARa:RXRa (NR concentration 270 nM, RXRa partner concentration 90 nM)
# Procedure, shortened: as §1
# [7] = tested on: PPARg:RXRa (NR concentration 180 nM, RXRa partner concentration 90 nM)
# Procedure, shortened: as §1
# [8] = tested on: PPARg:RXRa 270nM:90nM, anti-RXR (NR concentration 270 nM, RXRa partner concentration 90 nM)
# Procedure, shortened: as §1
# [9] = tested on: PPARg:RXRa 30nM:10nM, anti-RXR (NR concentration 30 nM, RXRa partner concentration 10 nM)
# Procedure, shortened: as §1
# [10] = tested on: PPARg:RXRa 90nM:30nM, anti-RXR (NR concentration 90 nM, RXRa partner concentration 30 nM)
# Procedure, shortened: as §1
# [11] = tested on: PPARg:RXRa DBDmut IVT, anti-RXR (DBD mutation: RXRa K156A/R161A, NR concentration 270 nM, RXRa partner concentration 90 nM)
# Procedure, shortened: as §1
# [12] = tested on: PPARg:RXRa IVT, anti-PPARg (NR concentration 270 nM, RXRa partner concentration 90 nM)
# Procedure, shortened: as §1
# [13] = tested on: PPARg DBDmut:RXRa IVT, anti-PPARg (DBD mutation: PPARg1 K132A/R137A, NR concentration 270 nM, RXRa partner concentration 90 nM)
# Procedure, shortened: as §1
# [14] = tested on: PPARg DBDmut IVT, anti-PPARg (DBD mutation: PPARg1 K132A/R137A, NR concentration 270 nM)
# Procedure, shortened: as §1
# [15] = tested on: PPARg homodimer (NR concentration 180 nM)
# Procedure, shortened: as §1
# [16] = tested on: PXR:RXRa (NR concentration 270 nM, RXRa partner concentration 90 nM)
# Procedure, shortened: as §1
# [17] = tested on: PXR homodimer (NR concentration 270 nM)
# Procedure, shortened: as §1
# [18] = tested on: RARa:RXR (NR concentration 270 nM, RXRa partner concentration 90 nM)
# Procedure, shortened: as §1
# [19] = tested on: RARa homodimer (NR concentration 270 nM)
# Procedure, shortened: as §1
# [20] = tested on: RARb:RXRa (NR concentration 270 nM, RXRa partner concentration 90 nM)
# Procedure, shortened: as §1
sequence,measurement,setting,value
GGTGCTAGGTCAGGTTGGTCAGCTAACGGGTACG,PBM binding z-score,[1],1.56
same,PBM binding z-score,[2],1.33
same,PBM binding z-score,[3],0.61
same,PBM binding z-score,[4],1.09
same,PBM binding z-score,[5],0.134
same,PBM binding z-score,[6],1.71
same,PBM binding z-score,[7],1
same,PBM binding z-score,[8],1.8
same,PBM binding z-score,[9],0.315
same,PBM binding z-score,[10],1.35
same,PBM binding z-score,[11],2.64
same,PBM binding z-score,[12],3.08
same,PBM binding z-score,[13],-0.502
same,PBM binding z-score,[14],-0.0479
same,PBM binding z-score,[15],1.8
same,PBM binding z-score,[16],0.63
same,PBM binding z-score,[17],0.481
same,PBM binding z-score,[18],1.2
same,PBM binding z-score,[19],1.12
same,PBM binding z-score,[20],3.56
ACAGGCAGGTGATGAAGGTAACTCAGGCTATCAT,PBM binding z-score,[1],-0.308
same,PBM binding z-score,[2],-0.138
same,PBM binding z-score,[3],-0.317
same,PBM binding z-score,[4],-0.214
same,PBM binding z-score,[5],-0.617
same,PBM binding z-score,[6],-0.126
same,PBM binding z-score,[7],0.575
same,PBM binding z-score,[8],-0.133
same,PBM binding z-score,[9],0.158
same,PBM binding z-score,[10],-0.0613
same,PBM binding z-score,[11],0.0324
same,PBM binding z-score,[12],0.0841
same,PBM binding z-score,[13],0.243
same,PBM binding z-score,[14],-0.423
same,PBM binding z-score,[15],-0.139
same,PBM binding z-score,[16],-0.235
same,PBM binding z-score,[17],0.0904
same,PBM binding z-score,[18],-0.0555
same,PBM binding z-score,[19],0.0189
same,PBM binding z-score,[20],0.121
CCTGCTAGGTCATGGTCCGCTAATCTACAGTATG,PBM binding z-score,[1],3.61
same,PBM binding z-score,[2],2.3
same,PBM binding z-score,[3],0.0178
same,PBM binding z-score,[4],1.67
same,PBM binding z-score,[5],-0.223
same,PBM binding z-score,[6],3.46
same,PBM binding z-score,[7],2.34
same,PBM binding z-score,[8],2.78
same,PBM binding z-score,[9],0.499
same,PBM binding z-score,[10],1.74
same,PBM binding z-score,[11],4.12
same,PBM binding z-score,[12],3.6
same,PBM binding z-score,[13],-0.11
same,PBM binding z-score,[14],-0.235
same,PBM binding z-score,[15],0.575
same,PBM binding z-score,[16],1.29
same,PBM binding z-score,[17],-0.433
same,PBM binding z-score,[18],2.09
same,PBM binding z-score,[19],-0.439
same,PBM binding z-score,[20],3.88

# — the supplement of paper PMC6555819
